p53 reactivation: qHTS assay for re-activators of p53 using a Luc reporter; H1299 p53-A138V BP100-luciferase reporter, luminescence, 24 h; Potency, µM (doses to about 92.2 µM), for the others: top-dose activity change, positive = activation, most hits filed as activators; 320,000 tested, 0.063% active; also: potency is read from the fitted curve at half-maximal effect; % of control where 0% means no effect; nearly all actives have a fitted effect of over 45% in size
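H1299 (p53-null), stable ts p53-A138V + BP100-Luc; 1000 cells/well, Opti-MEM/10% FBS; cpd 4 pt, 1:5; 24 h, 37 deg C, 5% CO2; detection reagent 10 min RT; luminescence.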
Six1-Eya2 inh: qHTS Assay for Inhibitors of the Six1/Eya2 Interaction. activity change, % (concentration not given with the values). Homeobox protein SIX1 (Homo sapiens) + Protein phosphatase EYA2 (Homo sapiens), …. AlphaScreen GST-Six1/His-Eya2 binding, biochemical; active compounds read low. 360,000 tested, 0.56% active; in the data active = activity change below about -65%; inconclusive = mostly about -30% to -63%; also: % is scaled to controls: 0 for no effect and ±100 for the full control effect
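Six1/Eya2 binding was read as AlphaScreen signal after compounds were pinned into GST-Six1 plus His-tagged Eya2 (5X stock 250/500 nM) in pH 8.0 Tris/NaCl/TCEP buffer, beads added, then incubated 1 h, 37 C, dark.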
CtBP-E1A blk: qHTS Assay for Inhibitors of the CtBP/E1A Interaction; AlphaScreen GST-E1A/His-CtBP binding, 1536-well; active compounds read low; activity change, % (concentration not given with the values); 340,000 tested, 0.49% active; in the data active = activity change below about -65%; inconclusive = mostly about -30% to -63%; also: % is scaled to controls: 0 for no effect and ±100 for the full control effect
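GST-E1A and His-tagged CtBP (125 nM each as 5X stock) were preincubated with pin-transferred compound for 2 h at 37 °C in the dark, then glutathione donor and nickel acceptor beads were added for 1 h before AlphaScreen reading.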
RORgamma inh: qHTS for inhibitors of ROR gamma transcriptional activity | AID 2551, 2010 | Drosophila S2 Gal4-RORgamma UAS-luciferase reporter, 20 h | Nuclear receptor ROR-gamma (Mus musculus), P51450 | Potency, µM (titrated, usually from 53.6 µM), inactives show at the highest dose activity change, negative = inhibition, actives largely listed as inhibitors | 310,000 tested, 5.4% active; also: potency is read from the fitted curve at half-maximal effect; % is scaled to controls: 0 for no effect and ±100 for the full control effect; nearly all actives have a fitted effect of over 60% in size
Target sequence (P51450 whole entry, looked up, the tested form may be a part): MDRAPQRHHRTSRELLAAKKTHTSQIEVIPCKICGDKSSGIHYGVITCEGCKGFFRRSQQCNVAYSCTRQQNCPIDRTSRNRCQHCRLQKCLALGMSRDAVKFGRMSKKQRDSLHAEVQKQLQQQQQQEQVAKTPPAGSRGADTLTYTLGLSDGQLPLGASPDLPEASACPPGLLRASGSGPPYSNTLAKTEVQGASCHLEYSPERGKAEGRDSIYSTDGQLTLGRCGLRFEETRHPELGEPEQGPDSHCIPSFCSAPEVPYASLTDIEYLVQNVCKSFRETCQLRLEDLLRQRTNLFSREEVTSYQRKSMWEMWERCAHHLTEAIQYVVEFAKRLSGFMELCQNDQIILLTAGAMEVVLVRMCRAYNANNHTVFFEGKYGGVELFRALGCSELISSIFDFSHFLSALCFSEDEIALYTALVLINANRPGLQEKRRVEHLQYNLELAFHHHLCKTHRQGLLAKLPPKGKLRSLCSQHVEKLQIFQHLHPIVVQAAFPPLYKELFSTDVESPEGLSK
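Using a luciferase readout, inhibitors were identified by reduced reporter activity in Drosophila cells coexpressing a copper-inducible Gal4–ROR gamma fusion and UAS-driven Photinus luciferase, incubated 20 hr after 700 uM copper sulfate.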
VP16 counter: VP16 counterscreen qHTS for inhibitors of ROR gamma transcriptional activity | 310,000 tested, 3.5% active | Drosophila S2 Gal4-VP16 UAS-luciferase, luminescence, 20 h | Potency, µM (series often up to 53.6 µM), inactives show at the top dose activity, negative = inhibition, most hits filed as inhibitors;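 also: Gal4-VP16 expression switched on by copper sulfate through the metallothionein promoter; potency is read from the fitted curve at half-maximal effect; % is scaled to controls: 0 for no effect and ±100 for the full control effect; nearly all actives have a fitted effect of over 50% in size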
Starred values were filed as active, the others as inactive; [ ] = remark or other dose. Most compounds without a hit are left out; they make up all but 5.4% or so of the library. Unless noted, calls follow the shape of the dose curve; as a rule, active = well fitted curve in the direction sought with a large enough effect; inconclusive = small, poorly fitted or top-dose-only effect, or another doubt; inactive = no such curve, though single readings can be large; an effect the other way counts as inactive or inconclusive.

N#CC1=C(N)C(C#N)(C#N)C(c2cccnc2)C2CC(c3ccccc3)CC=C12 (stereo unspecified) was read as p53 reactivation -29.0%, Six1-Eya2 inh -14.7, CtBP-E1A blk -7.9, RORgamma inh 11.2µM* and VP16 counter 17.8µM*.
O=C(OCc1cn([C@@H]2CN(Cc3cccs3)[C@@H](c3ccccc3)C[C@H]2O)nn1)c1ccccc1 was read as Six1-Eya2 inh 5.1 and CtBP-E1A blk -4.2.
Cc1ccc2nc(/C=C/c3cccc(F)c3)ccc2c1 was read as p53 reactivation inconclusive, Six1-Eya2 inh 24.9, CtBP-E1A blk 13.3, RORgamma inh 10µM* and VP16 counter -18.3%.
For C=CCC[C@H](Cc1ccc(F)cc1)C(=O)OC[C@H](C)NC(=O)[C@@H](CC=C)CC(=O)N[C@H](CO)Cc1ccccc1 the results were p53 reactivation -3.8%, Six1-Eya2 inh -5.8 and CtBP-E1A blk 7.5.
Screening O=C(CNC(=S)NC(=O)c1cccc([N+](=O)[O-])c1)c1ccccc1 returned p53 reactivation 12.7%, Six1-Eya2 inh 15.4, CtBP-E1A blk -1.9, RORgamma inh 7.08µM* and VP16 counter 12.6µM*.
For Cc1occc1C(=O)N/N=C/c1ccccn1 the results were p53 reactivation 14.6%, Six1-Eya2 inh -21.0, CtBP-E1A blk inconclusive, RORgamma inh 10µM* and VP16 counter -26.1%.
`COc1ccc(NC(=O)c2ccc(-c3ccc(-c4noc(C)n4)cc3C)cc2)cc1N1CCN(C)CC1` gave p53 reactivation 3.0%, Six1-Eya2 inh -4.9, CtBP-E1A blk -26.4, RORgamma inh 20µM* and VP16 counter 31.6µM*.
Screening C=CCc1cccc(/C=N/NC(=O)CN2CCN(Cc3ccccc3)CC2)c1O returned RORgamma inh 1.12µM* and VP16 counter 10µM*.
`O=C(CC12CC3CC(CC(C3)C1)C2)N/N=C/c1ccc([N+](=O)[O-])o1` gave p53 reactivation 16.4%, Six1-Eya2 inh 4.7, CtBP-E1A blk 11.2, RORgamma inh 10µM* and VP16 counter inconclusive.
Cc1ccccc1C(=O)N1CCN(c2ccc(NC(=O)c3cccnc3Cl)cc2)CC1 was read as p53 reactivation -6.5%, Six1-Eya2 inh 27.1, CtBP-E1A blk 0.0, RORgamma inh -0.6% and VP16 counter 1.9%.
COc1ccc(N2CC(C(=O)Nc3c4c(nn3-c3ccc(OC)cc3)CS(=O)(=O)C4)CC2=O)cc1 (stereo unspecified) was read as p53 reactivation 4.8%, Six1-Eya2 inh 34.2, CtBP-E1A blk 0.0, RORgamma inh inconclusive and VP16 counter 18.5%.
CCC(CC)C(=O)c1c[nH]c(C(=O)N2CCN(c3ccccc3)CC2)c1 was read as p53 reactivation 13.2%, Six1-Eya2 inh -0.8, CtBP-E1A blk -13.0, RORgamma inh 3.9% and VP16 counter 5.6%[10 µM].
Cc1cc(=O)[nH]c2c(C)cc(S(=O)(=O)N3CCCCC3)cc12 was read as p53 reactivation 12.5%, Six1-Eya2 inh 4.3, CtBP-E1A blk 2.0, RORgamma inh 5.62µM* and VP16 counter 18.6%.
`CCOC(=O)C(C)/C(C)=N/NC(=O)c1cc2ccccc2cc1O` (stereo unspecified) gave p53 reactivation 16.9%, Six1-Eya2 inh -1.7, CtBP-E1A blk -1.5, RORgamma inh 11.2µM* and VP16 counter 12.6µM*.
O=C(CCN1C(=O)/C(=C/c2ccccc2Cl)SC1=S)Nc1ccccn1 was read as p53 reactivation 1.2%, Six1-Eya2 inh -26.3, RORgamma inh -32.5% and VP16 counter -5.6%.
Screening CC(=O)c1cccc(NC(=O)c2ccc(-c3ccccc3[N+](=O)[O-])o2)c1 returned p53 reactivation inconclusive, Six1-Eya2 inh -14.2, CtBP-E1A blk -4.1, RORgamma inh inconclusive and VP16 counter 7.08µM*.
`COc1ccc(-c2nc(CS(=O)CC(=O)NCc3ccc4c(c3)OCO4)c(C)o2)cc1` (stereo unspecified) gave p53 reactivation -2.2%, Six1-Eya2 inh -0.1, CtBP-E1A blk 9.9, RORgamma inh 11.2µM* and VP16 counter 3.8%.
Screening O=C1C(C=Nc2ccccc2)=C(O)c2ccccc21 returned p53 reactivation inconclusive, Six1-Eya2 inh -1.0, CtBP-E1A blk 3.0, RORgamma inh inconclusive and VP16 counter 11.2µM*.
For CN(C)C1C(=O)c2ccccc2C1=O the results were p53 reactivation -3.1%, Six1-Eya2 inh 1.7, CtBP-E1A blk -2.9, RORgamma inh -5.8% and VP16 counter -3.0%.
For CCC(=O)OCC(=O)[C@@]1(OC(=O)CC)[C@H](C)C[C@@H]2[C@@H]3[C@H]([C@@H](O)C[C@@]21C)[C@]1(C)C=CC(=O)C=C1C[C@@H]3Cl the results were RORgamma inh -20.0%[2.98 µM] and VP16 counter -6.8%[17 µM].
Screening CC(C)CC(=O)NC(=S)Nc1cccc(NC(=O)c2ccccc2Cl)c1 returned p53 reactivation 0.9%, Six1-Eya2 inh -2.3, CtBP-E1A blk -4.1, RORgamma inh inconclusive and VP16 counter inconclusive.
COC(=O)C/C=C\[C@H](C)[C@@H](OC)c1ccccc1Br was read as RORgamma inh -2.0%[10 µM] and VP16 counter -3.0%[10 µM].
CC(=O)NC(CC(=O)N1CCN(C(C)=O)CC1)c1ccccc1 (stereo unspecified) was read as p53 reactivation 11.7%, Six1-Eya2 inh 2.7, CtBP-E1A blk -2.4, RORgamma inh -5.0% and VP16 counter 4.5%.
For COC(=O)C1CCN(C(=O)C2CCN(C(=O)[C@@H](NS(=O)(=O)c3ccc(C)cc3)C(C)C)CC2)CC1 the results were p53 reactivation 5.9%, Six1-Eya2 inh 4.0, CtBP-E1A blk 2.3, RORgamma inh 1.12µM* and VP16 counter inconclusive.
CCOc1ccc(CN2CCN(Cc3nc4c(s3)CCCC4)CC2CCO)cc1 (stereo unspecified) was read as p53 reactivation 0.9%, Six1-Eya2 inh 1.9, CtBP-E1A blk 3.2, RORgamma inh -18.0% and VP16 counter -9.0%.
CCOC(=O)CSc1cc(-c2ccccc2)nc2ncnn12 was read as p53 reactivation -12.5%, Six1-Eya2 inh 4.0, CtBP-E1A blk -1.0, RORgamma inh -74.6% and VP16 counter 11.2µM*.
Cc1csc(NC(=O)c2cn3ccccc3n2)n1 was read as p53 reactivation -8.3%, Six1-Eya2 inh inconclusive, CtBP-E1A blk inconclusive, RORgamma inh 5.01µM* and VP16 counter 7.94µM*.
`CC1(C)Cc2c(sc(NC(=O)C(=O)N3CCOCC3)c2C(N)=O)CO1` gave p53 reactivation -0.1%, Six1-Eya2 inh -8.9, CtBP-E1A blk -23.6, RORgamma inh -12.9% and VP16 counter -5.0%.
Screening Cc1cc(C)cc(NC(=S)Nc2ccc(Cl)c(Cl)c2)c1 returned p53 reactivation 12.4%, Six1-Eya2 inh -7.6, CtBP-E1A blk -2.7, RORgamma inh 10µM* and VP16 counter inconclusive.
`Cc1ccc(NC(=O)CN(C)C(=O)CSc2ccc3c(c2)OCCO3)cc1` gave p53 reactivation -1.1%, Six1-Eya2 inh -1.3 and CtBP-E1A blk 3.9.
S=C(NCc1ccco1)Nc1ccccc1 was read as p53 reactivation 0.8%, Six1-Eya2 inh -1.2, CtBP-E1A blk 5.1, RORgamma inh 8.91µM* and VP16 counter inconclusive.
